ARNT-TACC3 inh = disruptors of ARNT/TACC3 protein interaction, primary screen, biochemical, AlphaScreen, single concentration; AlphaScreen His-ARNT PAS-B/GST-TACC3 binding, luminescence; TACC3 fragment carries E629A point mutation; Transforming acidic coiled-coil-containing protein 3 (Homo sapiens), Q9Y6A5; inhibition, % at 9.99 µM; 390,000 compounds, 0.66% hits; AID 623870, 2012;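 active = mean inhibition of replicates at least 50% and at least half of replicates each reaching 50%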
PDI inh = inhibitors of human PDI, primary screen, biochemical, turbidity, single point, plate reader; inhibition, % at 10 µM; PDI insulin aggregation turbidity, A650, 90 min; 350,000 compounds, 0.052% hits; Protein disulfide-isomerase (Homo sapiens), P07237;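 active = mean inhibition across replicates of 30% or more, whatever share of single replicates reach that level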
NRP1-CendR mod = modulators of CendR peptide binding to NRP-1, primary screen, biochemical, fluorescence polarization, uHTS. inhibition, % at 25 µM. 360,000 compounds, 0.85% hits. FAM-RPARPAR peptide binding to NRP-1. Neuropilin-1 (Homo sapiens), O14786. AID 602438, 2012;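 active = inhibition or corrected inhibition above about 18%, plus a signal ratio from 0.5 to 1.5, limit read from the data, passing the limit was not always enough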
ALR H2O2 inh = inhibitors of human ALR sulfhydryl oxidase, primary screen, biochemical, H2O2 detection, HRP-luminol luminescence, single point; FAD-linked sulfhydryl oxidase ALR (Homo sapiens), P55789; purified ALR, DTT oxidation; inhibition, % (test concentration not listed); 290,000 compounds, 3.8% hits; AID 485317, 2010;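 active = mean replicate inhibition above about 79%, with every replicate also reaching it, limit read from the data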
Target sequence (P55789 whole entry, looked up): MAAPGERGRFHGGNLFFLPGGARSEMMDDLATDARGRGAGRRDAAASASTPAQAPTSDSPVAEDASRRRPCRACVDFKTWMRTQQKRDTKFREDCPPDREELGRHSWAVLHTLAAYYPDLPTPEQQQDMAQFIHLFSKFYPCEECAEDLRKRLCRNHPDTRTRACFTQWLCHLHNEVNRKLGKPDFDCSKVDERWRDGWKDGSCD
PglD inh = C. jejuni PglD acetyltransferase inhibitors, primary screen, biochemical, DTNB colorimetric, single point | purified PglD enzyme, DTNB colorimetric CoA detection | inhibition, % at 12.5 µM | 360,000 compounds, 0.098% hits; in the data active = inhibition above about 16%, passing the limit was not always enough
ERp5 block = inhibitors of ERp5-driven insulin aggregation, primary screen, biochemical, turbidity, absorbance 650 nm, single point; Protein disulfide-isomerase A6 (Homo sapiens), Q15084; inhibition, % at 9.99 µM; 90 min; 350,000 compounds, 0.05% hits; AID 651711, 2012;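 active = mean replicate inhibition above about 25%, with every replicate also reaching it, limit read from the data, passing the limit was not always enough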
Target sequence (Q15084 whole entry, looked up): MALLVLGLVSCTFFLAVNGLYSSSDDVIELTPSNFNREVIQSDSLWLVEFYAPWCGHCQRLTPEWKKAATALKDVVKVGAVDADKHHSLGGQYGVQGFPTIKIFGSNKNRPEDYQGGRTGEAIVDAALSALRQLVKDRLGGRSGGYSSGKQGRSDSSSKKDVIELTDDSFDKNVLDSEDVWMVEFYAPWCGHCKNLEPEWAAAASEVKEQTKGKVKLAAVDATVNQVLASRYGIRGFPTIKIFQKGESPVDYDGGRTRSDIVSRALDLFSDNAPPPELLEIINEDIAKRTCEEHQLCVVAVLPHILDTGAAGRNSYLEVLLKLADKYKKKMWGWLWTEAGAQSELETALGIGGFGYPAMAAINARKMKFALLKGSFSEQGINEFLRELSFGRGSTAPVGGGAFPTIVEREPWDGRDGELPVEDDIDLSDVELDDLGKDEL
Numbers stand for hits; i = inactive; nt = no result shown; + = active, no number. Only a selection was taken, and hits are over-represented in it overall.

SMILES	ARNT-TACC3 inh	PDI inh	NRP1-CendR mod	ALR H2O2 inh	PglD inh	ERp5 block
COc1ccc2c(c1)N(C)/C(=C/c1cccc[n+]1C)S2	i	i	i	97	i	i
Cc1noc(C)c1S(=O)(=O)Nc1ccc(C(C)C)cc1	i	i	17.6	i	i	i
Cn1c(COc2ccccc2)nnc1SCC(=O)Nc1nnc(C2CC2)s1	i	i	i	nt	i	27
COc1ccc2c3c(n(C)c2c1)[C@H](CO)N(C(=O)Cc1ccccc1)CC31CN(C(=O)Cc2ccccc2)C1	nt	nt	nt	nt	nt	i
CCC(=O)N1[C@H](CO)[C@@H](c2ccccc2)[C@@H]1CN(CC)C(=O)c1ccccc1	i	nt	nt	nt	i	i
COCC#Cc1ccc([C@H]2[C@@H](CO)N3C(=O)CN(C(=O)Nc4ccc(F)cc4)C[C@H]23)cc1	nt	nt	nt	nt	nt	i
CC(C)CCN1CCN(C2CCN(c3ccccc3)CC2)CC1CCO (stereo unspecified)	nt	i	i	98	nt	i
O=C1CC(Nc2ccc(N3CCOCC3)cc2)C(=O)N1Cc1ccccc1 (stereo unspecified)	i	i	i	98	nt	nt
COc1cccc(NC(=O)CSc2nnc(Cc3ccc(C)cc3)c(=O)n2N)c1	i	i	i	99	nt	i
Cc1[nH]nc(SCC(=O)NCc2ccccc2)c1[N+](=O)[O-]	i	i	i	nt	i	nt
Cc1ccc(NC2=CC(=O)CC(c3ccco3)C2)c(N)c1 (stereo unspecified)	i	i	i	98	i	nt
COc1ccc(NC(=O)CSc2ccc(-c3ccco3)nn2)cc1	i	i	i	i	i	i
CCCCc1nn2c(N)c(/C=C3\C=Nc4ccccc43)c(=O)nc2s1	i	i	i	i	nt	nt
Cc1ccc(C(=O)NCCc2nnc3ccc(SCC(=O)Nc4ccccc4F)nn23)cc1	i	i	i	97.3	i	i
O=S(=O)(O)c1cc(O)c(N=Nc2ccc(O)cc2O)c2ccccc12	93	i	i	nt	i	i
Cc1cc(NCCCn2ccnc2)n2nc(-c3ccc(Cl)cc3)cc2n1	i	i	i	97	nt	i
CC(=O)c1ccc(NC(=O)CSc2nc(=O)n(CCN3CCOCC3)c3c2CCC3)cc1	i	i	i	98	i	i
O=C(CSc1nnc(-c2ccccn2)n1Cc1ccco1)c1ccc(Cl)cc1	i	i	i	97	i	nt
CCc1ccc(CNc2ccc3c(c2)ncn3C(C)(C)C)cc1	i	i	i	i	i	i
Cc1noc(C)c1NC(=O)N(C)C[C@@H]1Oc2c(NS(C)(=O)=O)cccc2C(=O)N([C@H](C)CO)C[C@H]1C	nt	nt	nt	nt	i	i
Oc1cc(-c2ccc(N3CCCCC3)nc2)cc2cccnc12	i	i	i	i	i	nt
COc1ccc(-c2noc(CN3CCN(c4ccccc4F)CC3)n2)cc1OC	i	i	i	100	i	nt
O=c1c2c(nc3c(-c4ccccc4)c[nH]n13)CCC2	i	i	i	i	i	nt
COc1ccc(S(=O)(=O)Nc2ccc3c(c2)C(=O)N([C@@H](C)CO)C[C@@H](C)[C@@H](CN(C)C(=O)NC2CCCCC2)O3)cc1	i	nt	nt	nt	i	i
COc1ccc(C)cc1NC(=O)c1ccc2c(c1)OCO2	i	i	i	i	i	nt
SMILES	ARNT-TACC3 inh	PDI inh	NRP1-CendR mod	ALR H2O2 inh	PglD inh	ERp5 block
CCc1nnc2n1N=C(c1ccc(OC)cc1)CS2	i	i	i	i	i	nt
CC1=CC(C)C2(CO)COC(c3cccnc3)C1C2C (stereo unspecified)	nt	i	27	i	nt	i
COc1ccccc1NC(=S)N(Cc1ccco1)Cc1cc2cccc(C)c2[nH]c1=O	i	i	40	i	i	nt
O=C(NC(=S)NNC(=O)c1cccs1)c1ccccc1	i	i	i	98.5	i	i
CC(=O)Oc1cc2c(c3ccccc13)CCC2=O	i	i	31	nt	i	i
C[C@@H]1CN([C@H](C)CO)C(=O)c2cc(C3=CCCCC3)cnc2O[C@H]1CN(C)C(=O)NC1CCCC1	i	nt	nt	nt	i	i
COc1ccc(NC(=O)Nc2ccc3c(c2)CC(=O)N([C@@H](C)CO)C[C@H](C)[C@@H](CN(C)C(=O)Nc2ccc4c(c2)OCO4)O3)cc1	i	nt	nt	nt	i	i
COc1ccccc1Nc1nc(NCCO)nc(N2CCCC2)n1	+	i	i	nt	i	i
C#CCOCCOCCOCCNc1nc(N2CCN(C(=O)CCCCCCCCCCNC(=O)[C@H](CO)n3cc(CCCCCN)nn3)CC2)nc(N2CCN(C(=O)CCCCCCCCCCNC(=O)[C@H](CCCN=C(N)N)n3cc(C[C@@H](C)CC)nn3)CC2)n1	nt	nt	nt	i	nt	nt
CC[C@]12c3[nH]c4cc(-c5ccco5)ccc4c3CCN1C(=O)[C@@H](CC(=O)NCc1ccc(OC)c(OC)c1)C[C@@H]2C(=O)N1CCN(C(=O)c2ccco2)CC1	i	38	i	nt	i	i
CC(=O)N1CC2(C1)[C@H](c1ccc(-c3cccc(F)c3)cc1)[C@H](CO)N2CC1CCCC1	nt	nt	nt	nt	nt	i
O=C(CSc1cccc2cccnc12)OCC(=O)c1ccccc1	52.7	i	i	i	i	nt
CSCc1ccc(C(=O)N2CCCC(Nc3ccc(F)cc3)C2)o1 (stereo unspecified)	i	i	i	98	i	i
COc1cccc(NC(=O)CN2CCSc3ccccc32)c1	i	i	i	100	nt	i
Cc1cccc(C(=O)O/N=C(\N)c2ccc(Cl)cc2)c1	i	i	i	i	nt	i
COc1cc(/C=N/NC(=O)c2ccccc2)ccc1O	i	i	i	99.8	nt	i
CCN(CC)c1ccc2cc(NC(=O)CCC(=O)O)c(=O)oc2c1	i	i	50	99	nt	nt
CCOC(=O)C1=C(c2ccccc2)OC(N)=C(C#N)C1C(C)C (stereo unspecified)	i	i	50	i	i	nt
Cc1ccc(S(=O)(=O)Nc2ccc3c(c2)C(=O)N([C@@H](C)CO)C[C@H](C)[C@H](CN(C)C(=O)Nc2c(C)noc2C)OCCCC[C@@H](C)O3)cc1	nt	nt	nt	nt	nt	i
O=C1c2ccccc2C(=O)N1CC1CCCO1 (stereo unspecified)	i	i	i	i	i	nt
COCC(=O)N(C)C[C@@H]1Oc2ncc(C#Cc3ccccc3)cc2C(=O)N([C@@H](C)CO)C[C@H]1C	i	nt	nt	nt	i	i
